Shown are actives, neighbours in structure and some others; about 1.8% of the full set was active somewhere.
aDG glyco act – activators of alpha-DG glycosylation, primary screen, uHTS, Pro5-aDG cells, AlphaScreen | 360,000 compounds, 0.22% hits | alpha-DG glycosylation AlphaScreen (IIH6); 0% Pro5, 100% B10-LARGE cell signal | activation, % at 10 µM;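 active = activation of at least 8% versus controls, or a plate z-score of at least 8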;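 also: Pro5 are CHO cells carrying HIG-tagged alpha-DG that lacks glycosylation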
Mot1-301 SUMO – yeast Mot1-301 growth rescue at high temperature, primary screen, SUMOylation pathway inhibitor project, S. cerevisiae, ATP luminescence, 38.5C. S. cerevisiae Mot1-301 growth rescue; percent above DMSO median, 100 means doubled. growth rescue, % at 18.8 µM. 320,000 compounds, 1% hits;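 active = every valid replicate shows activation above 250% relative to neutral control wells; inactive = the rest, any valid replicate at or below 250%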;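 also: OY570 slx delta 5 strain wells were the positive control but not used for scaling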
ARNT TACC3 PPI – disruptors of ARNT/TACC3 protein interaction, primary screen, biochemical, AlphaScreen, single concentration; AlphaScreen His-ARNT PAS-B/GST-TACC3 binding, luminescence; TACC3 fragment carries E629A point mutation; AID 623870, 2012; inhibition, % at 9.99 µM; 390,000 compounds, 0.66% hits;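 active = mean inhibition of replicates at least 50% and at least half of replicates each reaching 50%; inconclusive = half or more replicates reach 50% but mean below 50%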;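 also: 0% = complete ARNT plus TACC3 wells and 100% = ARNT alone without TACC3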
Bfl-1 A1 inh – caspase 3/7 activation in MEF A1-2A-BIM cells, primary screen, A1 inhibitor project, cell-based, luminescence, HTS; Caspase-Glo 3/7 luminescence, 3 h; percent of clofoctol response, vehicle zero; caspase activation, % (test concentration not listed); 330,000 compounds, 0.066% hits;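 active = over half of replicate activation scores above 10%, or exactly half above 10 with the replicate mean above 10; inconclusive = replicate mean below 10 yet half the replicates above 10; inactive = over half of replicates below 10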
AI-2 QS mod – Vibrio harveyi AI-2 quorum sensing modulators, primary screen, JMH597 strain, luminescence/OD600 ratio; 300,000 compounds, 0.4% hits; Vibrio harveyi JMH597 AI-2 luminescence/OD600 ratio, 9 h; stronger effect = lower value; strain lacks LuxN and CqsS sensors; 0 = neutral-control median; activity change, % at 7.5 µM; AID 2094, 2009; in the data active = activity change below about -75%, passing the limit was not always enough; inconclusive = no clear call, values can overlap the other calls;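 also: luminescence divided by OD600 gain over 9 h not by final OD600 alone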
ARNT Alpha ctr – AlphaScreen signal interference compounds, dose response, artefact control for ARNT-TACC3 interaction inhibitor project, biochemical, luminescence, cherry-pick | His-ARNT PASB-GST AlphaScreen artifact counter-screen | AC50, µM (highest dose often 68 µM), inactives show at the top dose activity change, negative = signal decrease | 1,200 compounds, 50% hits | shares compounds with ARNT TACC3 PPI;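 active = every separate test run was called active for a drop in luminescence, with AC50 within twice the top valid dose, actives reach about 71 µM in these data; inconclusive = the separate test runs disagree in their calls; inactive = all runs inactive, including signal change in the wrong direction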
An asterisk follows results filed as active; i = inactive; ? = inconclusive; . = no result given; + = active, no number; [ ] = another dose, or the depositor's remark.

SMILES | aDG glyco act | Mot1-301 SUMO | ARNT TACC3 PPI | Bfl-1 A1 inh | AI-2 QS mod | ARNT Alpha ctr
Cc1nc(N/N=C/c2cccc(F)c2)cc(N2CCOCC2)n1 | 0 | -9 | 10 | 0 | . | .
CS(=O)(=O)c1ccc(N2CCN(C3CC(=O)NC3=O)CC2)cc1 (stereo not given) | 0 | -13 | -2 | 0 | 35 | .
COCCn1c(N)c(C(=O)NCc2cccs2)c2nc3ccccc3nc21 | 0 | 280 | 51* | 3 | -2 | -25%
COC(=O)C[C@@H]1C[C@H]2c3cc(N(C)C)ccc3O[C@H]2[C@@H](CO)O1 | . | . | 67* | . | . | -5%[42 µM]
COC(=O)c1ccc(C2/C(=C(\O)c3cccc(OC)c3)C(=O)C(=O)N2CCCN2CCOCC2)cc1 (stereo not given) | 2 | 275 | 0 | 0 | 5 | .
Cc1ccc(CNC(=O)c2ccc(N3CCC4(CC3)CC(c3cccc(Br)c3)=NO4)c(NC(=O)c3cccc(C)c3)c2)cc1 | 0 | -8 | -3 | 0 | . | .
COc1ccccc1-c1nnc(NC(=O)Cc2ccccc2)o1 | 0 | 32 | 54* | 0 | 34 | -23%
CCCn1c(=S)[nH]c2cc(C(=O)N3CCc4ccccc4C3)ccc2c1=O | 0 | -18 | . | -1 | 7 | .
CCOC(=O)c1c(NC(=O)Cn2cnc3sc(C)c(-c4ccccc4)c3c2=O)sc(C)c1C | 0 | -7 | . | -1 | 23 | .
NC(=O)CSc1nnc(-c2ccc(O)cc2)n1Cc1ccco1 | 0 | 94 | 38* | 0 | 26 | 28µM*
Cc1ccc(C(=O)Oc2ccc(/C=C3\C(=N)N4N=C(N5CCOCC5)SC4=NC3=O)cc2)cc1 | 0 | 4 | 56* | . | 11 | -27%
c1ccc(-c2nnc(-c3ccccn3)nc2N2CCC(c3ccccc3)C2)cc1 (stereo not given) | . | . | . | . | . | 4.8µM*
O=C(O)C1Nc2c(O)cc(Cl)c([N+](=O)[O-])c2C2C=CCC12 (stereo not given) | 0 | -8 | 58* | 0 | 55 | 31µM*
CCCCC(=O)NC(c1ccc(N(C)C)cc1)c1ccc2cccnc2c1O (stereo not given) | 0 | 13 | 60* | 0 | . | 11µM*
Cc1noc(C)c1COc1ccccc1C(=O)NCc1ccco1 | 0 | 11 | 0 | 1 | . | .
CC(=O)NC(C)c1cc(Cl)c2cccnc2c1O (stereo not given) | 1 | -15 | 52* | -1 | . | 36µM*
COc1ccc(OC)c(NC(=O)COC(=O)Cn2nnc(-c3ccccc3)n2)c1 | 0 | . | + | . | . | 1%
C[C@H]1CN([C@@H](C)CO)C(=O)c2cc(NS(=O)(=O)c3cccs3)ccc2O[C@H]1CN(C)C | . | . | -2 | . | . | .
O=C(C[C@@H]1C[C@@H]2c3cc(NC(=O)C4CCOCC4)ccc3O[C@@H]2[C@H](CO)O1)NCc1cccnc1 | . | . | 55* | . | . | 3%[42 µM]
C[C@H]1CN([C@@H](C)CO)C(=O)Cc2cc(NS(C)(=O)=O)ccc2O[C@H]1CN(C)Cc1ccc2c(c1)OCO2 | . | . | 5 | . | . | .
O=C(Nc1nc(-c2ccccn2)cs1)c1ccc(Cl)s1 | 2 | 42 | 59* | -1 | -197* | 28µM*
CC1CCCC(C)N1C(=O)COC(=O)c1ccc([N+](=O)[O-])o1 (stereo not given) | 0 | 0 | 30* | 1 | . | -17%
Cc1cccc(C(=O)Nc2nnc(-c3cccnc3)o2)c1 | 0 | 11 | 59* | 1 | 37 | -35%
O=C(N[C@H]1CC[C@@H](CCn2cc(-c3ccccn3)nn2)O[C@H]1CO)c1cccnc1 | . | . | 69* | . | . | 26µM*
O=C(COc1cccc(C(F)(F)F)c1)NNC(=O)Cn1c(=O)cnc2ccccc21 | 0 | 164 | -27 | 0 | 20 | .
SMILES | aDG glyco act | Mot1-301 SUMO | ARNT TACC3 PPI | Bfl-1 A1 inh | AI-2 QS mod | ARNT Alpha ctr
CCO/C=C1\C(=O)N(c2ccccc2)C(=O)c2ccccc21 | 0 | 44 | 2 | 0 | . | .
O=C(NCCNc1ccc(Cl)cc1[N+](=O)[O-])c1cccnc1 | 1 | 95 | -14 | 1 | 1 | .
Nc1ncnc(Oc2cccc3cccnc23)c1[N+](=O)[O-] | 1 | 0 | 51* | 0 | 18 | -29%
Cc1nnc(NC(=O)c2ccc(C)c(S(=O)(=O)N3CCCCCC3)c2)s1 | 0 | 9 | -2 | -1 | -8 | .
COc1ccc(C#Cc2ccc([C@H]3[C@@H](CO)N4CCCCN(Cc5ccccc5F)C[C@H]34)cc2)cc1 | . | . | 28 | . | . | .
CCCCCOc1ccc2oc(=O)c3c(c2c1)CCCN3C(=O)CN1CCCC(C(=O)OCC)C1 (stereo not given) | 1 | 0 | -1 | 0 | 12 | .
Fc1ccc(/C=N/Nc2ncnc3nc[nH]c23)cc1F | 0 | -4 | 52* | -5 | 8 | -11%
CCCCOc1ccc(C(=O)OCC(=O)N2CCCCCC2)cc1 | 0 | 4 | -9 | 0 | . | .
C[C@@H]1CN([C@@H](C)CO)C(=O)c2cc(NC(=O)C3CCCCC3)ccc2O[C@@H](C)CCCCO[C@@H]1CN(C)C(=O)NC1CCCCC1 | . | . | active | . | . | -5%[38 µM]
CC1=CC(C)(C)N(C(=O)c2ccccc2)c2ccc(C)cc21 | 0 | . | -1 | . | 9 | .
COc1cccc(C(=O)Oc2c(CN3CCOCC3)cc(Cl)c3cccnc23)c1 | 0 | -5 | 78* | -1 | 29 | 58µM*
COC(=O)c1[nH]c2cc(OC)c(OC)cc2c1NC(=O)Oc1ccccc1 | 0 | -15 | 35* | 0 | 12 | -8%
C[C@H](CO)N1C[C@H](C)[C@@H](CN(C)C(=O)Nc2ccc(C(F)(F)F)cc2)Oc2ncc(C3=CCCC3)cc2C1=O | . | . | 81* | . | . | -26%[38 µM]
CCOc1ccccc1NC(=O)CN(c1ccc(OC)cc1)S(=O)(=O)c1c(C)[nH]c(=O)[nH]c1=O | 0 | 31 | 55* | 0 | 20 | 29µM*
O=C(Oc1c(CN2CCOCC2)cc(Cl)c2cccnc12)c1cccs1 | 0 | -23 | 65* | 0 | 42 | -21%
FC(F)(F)c1cnc(C(c2ccccn2)c2ncn[nH]2)c(Cl)c1 (stereo not given) | 0 | -4 | 62* | 0 | 13 | 58µM*
CC(=O)NC(c1ccc(Cl)cc1Cl)c1ccc2cccnc2c1O (stereo not given) | 0 | i | 66* | 0 | -84* | 22µM*

Source: PubChem
